Measured values from PubChem BioAssay AID743279 (National Center for Advancing Translational Sciences (NCATS), 2014).
In all, about 360,000 compounds went through this assay and about 17,000 (4.7%) were called active. Roughly 5% stayed inconclusive and do not appear here. This is one part of a sample in which actives are shown more often than they occur. A number with no mark means an inactive call. Rule as the data show it: active = activity change below about -50%; inconclusive = mostly about -30% to -49%; inactive = weaker than that.

test: qHTS for Inhibitors of Inflammasome Signaling: IL-1-beta AlphaLISA Primary Screen; conditions: THP-1 LPS/ATP IL-1B secretion, 16 h; at 57.5 µM, hits give low values
Method in brief: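 Secreted IL-1B measured by AlphaLISA bead assay after 16 h compound exposure of THP-1 cells; compounds (final up to 57.5 uM) added 1 h before LPS (250 ng/mL) and ATP (1.25 mM) stimulation; lower signal means less secretion.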
% is scaled to controls: 0 for no effect and ±100 for the full control effect.

| SMILES | activity change |
| --- | --- |
| Cc1cc2cc3c(cc2nc1SCC(=O)Nc1c(C)cccc1C)CCC3 | 13% |
| CCCCOCCCNC(=O)C[C@@H]1C[C@@]2(C(=O)OC)CCCCC=C2N(CCC2=CCCCC2)C1=O | -57.4% (active) |
| CCCc1nc(SCC(=O)Nc2ccc(S(=O)(=O)N(C)C)cc2)c2ccccc2n1 | -11.4% |
| Cc1ccc(C(=O)CN2C(=O)NC3(CCc4ccccc43)C2=O)c(C)c1 (centres undefined) | -6.4% |
| COC(=O)c1ccc2nc(C3CCCCC3)c(Cc3cccc(F)c3)n2c1 | 20.9% |
| Cc1cc(-n2nc(C)cc2C)n2nc(C)c(-c3ccccc3)c2n1 | -4.92% |
| Cc1cc(=O)oc2c3c(cc(OCC(=O)NCCC(=O)N[C@@H](C)C(=O)O)c12)OC(C)(C)CC3 | -0.546% |
| CC(=O)N1c2ccc(S(=O)(=O)N3CCCC(C(=O)NCc4ccc(Cl)cc4)C3)cc2CC1C (centres undefined) | -22.7% |
| O=C(NCC1CCCO1)c1cc2c([nH]c3ccccc32)c(-c2ccc(F)cc2)n1 (centres undefined) | -10.2% |
| O=C(C(=O)N1CCN(c2ccccc2)CC1)c1ccc2c(c1)OCO2 | -2.25% |
| CC(=O)Nc1cccc(Nc2nc(-c3cccs3)nc3ccccc23)c1 | -65.6% (active) |
| CC(C)CN1C(=O)CN(S(C)(=O)=O)CC1(C)C(=O)NCc1ccccc1 (centres undefined) | 37.5% |
| CSC1=NN(c2ccccc2)CN(c2ccccc2)N1C | -27.8% |
| CCCCCCCN=C(C)c1ccccc1O | 19.8% |
| Cc1cccc(C)c1NC(=O)C(c1ccc(C(F)(F)F)cc1)n1c(=O)c(-c2ccco2)nc2ccccc21 (centres undefined) | -1.25% |
| O=C(CCCN1C(=O)/C(=C\c2ccccc2)SC1=S)Nc1ccccc1O | -71.6% (active) |
| CC1CCCCN1CCCNC(=O)Cn1ncc2c([nH]c3ccccc32)c1=O (centres undefined) | 14.3% |
| CC(C)CN(C(=O)Cn1c(=O)cnc2ccccc21)C1CCS(=O)(=O)C1 (centres undefined) | 5.99% |
| O=C(CCCOc1ccc(Cl)cc1Cl)NNC(=O)C1CCC1 | -7.73% |
| COc1ccc(-c2cc(NC=O)c3ncc(-c4ccccc4)n3c2)cc1OC | -59.3% (active) |
| Cc1ccccc1S(=O)(=O)NC(=O)C1(C)CCN1C(=O)C1(c2ccccc2)CCCC1 (centres undefined) | 31.4% |
| Cc1cccc(C)c1NC(=O)C(c1ccccc1)N1CC(=O)Nc2ccccc21 (centres undefined) | -11% |

| SMILES | activity change |
| --- | --- |
| N=C1C(c2nc3ccccc3s2)=C(O)CN1NC(=O)c1ccc([N+](=O)[O-])cc1 | -90.6% (active) |
| CC(C)(C(=O)N1CCC1(C)C(=O)NS(=O)(=O)c1ccc(Br)cc1)c1ccccc1 (centres undefined) | 17% |
| CCN1C[C@@H]2[C@@H]3C(=O)N(Cc4ccccc4)C(=O)[C@@H]3[C@](C)(C1=O)N2C(=O)c1ccc(C(C)(C)C)cc1 | 0% |
| O=C(CSc1ccc([N+](=O)[O-])cn1)Nc1ccc(N2CCOCC2)c(Cl)c1 | -12.5% |
| COc1ccc(/C=C/C(=O)NC(=S)N2CCCC(C(N)=O)C2)cc1 (centres undefined) | -22.6% |
| CCC1(C)COC(c2ccc(OC)c(OC)c2)OC1 (centres undefined) | 10.5% |
| CN(CC(=O)Nc1ccc(Cl)cc1)C(=O)CNC(=O)c1ccc2ccccc2c1 | -102% (active) |
| Cc1cc(C)cc(NC(=O)C(c2ccccc2)N2CCN(CC(=O)N3CCCC3)CC2)c1 (centres undefined) | 15.8% |
| COc1cccc(-n2cc(C(=O)O)c3ccccc3c2=O)c1 | -59.6% (active) |
| CC(=O)c1ccc(OCC(=O)N(C)C2CCS(=O)(=O)C2)cc1 (centres undefined) | -0.496% |
| CC(C)NC(=O)N1Cc2cc(C(=O)NCC(F)(F)F)nc(-c3cccc(-c4cc5ccccc5o4)c3)c2[C@@H]1CCO | -22.8% |
| O=C(CCN1C(=O)c2ccncc2C1=O)Nc1cc(F)ccc1F | 36.2% |
| CC(C)C[C@H]1CNC(=O)C(=O)N1C[C@H]1CCCN1C[C@H](Cc1ccc(O)cc1)N1C[C@H](CC(C)C)N(CC2CCCCCC2)C(=O)C1=O | -60.7% (active) |
| COc1ccc(C)cc1NC(=O)CSc1cccc[n+]1[O-] | 0.963% |
| CC(C)Nc1nc(NCCOc2ccccc2Cl)c2sccc2n1 | -90.6% (active) |
| O=C(CCCCCn1c(=S)[nH]c2ccsc2c1=O)NC1CCCCC1 | 7.06% |
| OC(c1ccccc1)c1nc(-c2cnc3ccccc3c2)cs1 (centres undefined) | 32.8% |
| COc1ccc(-c2csc3ncnc(N4CCN(S(=O)(=O)c5cccc(F)c5)CC4)c23)cc1 | -1.57% |
| CCc1ccc2c(c1)cc(CN(C(=S)Nc1ccccc1Cl)C1CC1)c1nnnn12 | 14.3% |
| NC1=C([N+](=O)[O-])C(c2ccccc2)C2=C(CCCC2=O)O1 (centres undefined) | 23.3% |
| O=S(=O)(NCCc1csc(-c2ccccc2)n1)c1cccnc1 | 41.8% |
| Cc1cccc(C)c1NC(=O)CNC(=O)c1c(C)nn(-c2ccccc2)c1C | -13.7% |
